# Biological target: pT7_6His-AlfaTag-ZIF268 (human, UniProt P18146 335-423)
# Assay: PADIT-seq
# Details: dsDNA, one strand shown
row,Sequence,binding signal [log2FC]
1,CTCGAGGATATCAAGATCTGGCCTCGGCTACCCACGCGGAACCTCTAGCTAGCCGACTCACTATAGGGATAATCGCCCTGAGCAAAGACC,0.362 ± 0.0981
2,CTCGAGGATATCAAGATCTGGCCTCGGCCTGTGGGCGGGAACCTCTAGCTAGCCGACTCACTATAGGGATAATCGCCCTGAGCAAAGACC,2.23 ± 0.0754
3,CTCGAGGATATCAAGATCTGGCCTCGGCGCGAAAGCGGGAACCTCTAGCTAGCCGACTCACTATAGGGATAATCGCCCTGAGCAAAGACC,0.0239 ± 0.114
4,CTCGAGGATATCAAGATCTGGCCTCGGCCGCCCACGGGGAACCTCTAGCTAGCCGACTCACTATAGGGATAATCGCCCTGAGCAAAGACC,1.11 ± 0.0917
5,CTCGAGGATATCAAGATCTGGCCTCGGCGGTTGGGCGGGAACCTCTAGCTAGCCGACTCACTATAGGGATAATCGCCCTGAGCAAAGACC,0.0831 ± 0.0849
6,CTCGAGGATATCAAGATCTGGCCTCGGCGCGTGGTGCGGAACCTCTAGCTAGCCGACTCACTATAGGGATAATCGCCCTGAGCAAAGACC,0.41 ± 0.0906
7,CTCGAGGATATCAAGATCTGGCCTCGGCATGTGGGCGGGAACCTCTAGCTAGCCGACTCACTATAGGGATAATCGCCCTGAGCAAAGACC,2.94 ± 0.0778
8,CTCGAGGATATCAAGATCTGGCCTCGGCAACCCACGCGGAACCTCTAGCTAGCCGACTCACTATAGGGATAATCGCCCTGAGCAAAGACC,0.721 ± 0.102
9,CTCGAGGATATCAAGATCTGGCCTCGGCTGGTGGGCGGGAACCTCTAGCTAGCCGACTCACTATAGGGATAATCGCCCTGAGCAAAGACC,1.81 ± 0.0735
10,CTCGAGGATATCAAGATCTGGCCTCGGCGCGTGGGCAGGAACCTCTAGCTAGCCGACTCACTATAGGGATAATCGCCCTGAGCAAAGACC,2.8 ± 0.0823
11,CTCGAGGATATCAAGATCTGGCCTCGGCCGCCCACCGGGAACCTCTAGCTAGCCGACTCACTATAGGGATAATCGCCCTGAGCAAAGACC,0.114 ± 0.0972
12,CTCGAGGATATCAAGATCTGGCCTCGGCGCGCCACGCGGAACCTCTAGCTAGCCGACTCACTATAGGGATAATCGCCCTGAGCAAAGACC,0.0182 ± 0.0932
13,CTCGAGGATATCAAGATCTGGCCTCGGCGCGGCGGCGGGAACCTCTAGCTAGCCGACTCACTATAGGGATAATCGCCCTGAGCAAAGACC,0.141 ± 0.11
14,CTCGAGGATATCAAGATCTGGCCTCGGCCGCTGCCGCGGAACCTCTAGCTAGCCGACTCACTATAGGGATAATCGCCCTGAGCAAAGACC,0.0482 ± 0.0994
15,CTCGAGGATATCAAGATCTGGCCTCGGCGCGAGGGCGGGAACCTCTAGCTAGCCGACTCACTATAGGGATAATCGCCCTGAGCAAAGACC,0.751 ± 0.109
16,CTCGAGGATATCAAGATCTGGCCTCGGCCACCCACGCGGAACCTCTAGCTAGCCGACTCACTATAGGGATAATCGCCCTGAGCAAAGACC,2.1 ± 0.135
17,CTCGAGGATATCAAGATCTGGCCTCGGCGCGTGGCGTGGAACCTCTAGCTAGCCGACTCACTATAGGGATAATCGCCCTGAGCAAAGACC,0.0995 ± 0.108
18,CTCGAGGATATCAAGATCTGGCCTCGGCGATTGGGCGGGAACCTCTAGCTAGCCGACTCACTATAGGGATAATCGCCCTGAGCAAAGACC,0.0131 ± 0.0888
19,CTCGAGGATATCAAGATCTGGCCTCGGCGCGTGGTGGGGAACCTCTAGCTAGCCGACTCACTATAGGGATAATCGCCCTGAGCAAAGACC,0.205 ± 0.103
20,CTCGAGGATATCAAGATCTGGCCTCGGCCGCGGCCGCGGAACCTCTAGCTAGCCGACTCACTATAGGGATAATCGCCCTGAGCAAAGACC,0.0714 ± 0.102

row,Sequence,binding signal [log2FC]
1,CTCGAGGATATCAAGATCTGGCCTCGGCCGCCCACACGGAACCTCTAGCTAGCCGACTCACTATAGGGATAATCGCCCTGAGCAAAGACC,1.63 ± 0.0957
2,CTCGAGGATATCAAGATCTGGCCTCGGCGCGTGGTCCGGAACCTCTAGCTAGCCGACTCACTATAGGGATAATCGCCCTGAGCAAAGACC,0.192 ± 0.0971
3,CTCGAGGATATCAAGATCTGGCCTCGGCCGCCCATACGGAACCTCTAGCTAGCCGACTCACTATAGGGATAATCGCCCTGAGCAAAGACC,0.364 ± 0.092
4,CTCGAGGATATCAAGATCTGGCCTCGGCGCGTGTGCGGGAACCTCTAGCTAGCCGACTCACTATAGGGATAATCGCCCTGAGCAAAGACC,0.312 ± 0.112
5,CTCGAGGATATCAAGATCTGGCCTCGGCGTCCCACGCGGAACCTCTAGCTAGCCGACTCACTATAGGGATAATCGCCCTGAGCAAAGACC,0.365 ± 0.0872
6,CTCGAGGATATCAAGATCTGGCCTCGGCGGGTGGGCGGGAACCTCTAGCTAGCCGACTCACTATAGGGATAATCGCCCTGAGCAAAGACC,1.66 ± 0.0839
7,CTCGAGGATATCAAGATCTGGCCTCGGCCGGTGGGCGGGAACCTCTAGCTAGCCGACTCACTATAGGGATAATCGCCCTGAGCAAAGACC,1.3 ± 0.0687
8,CTCGAGGATATCAAGATCTGGCCTCGGCACATGGGCGGGAACCTCTAGCTAGCCGACTCACTATAGGGATAATCGCCCTGAGCAAAGACC,0.18 ± 0.0881
9,CTCGAGGATATCAAGATCTGGCCTCGGCCGCCCACAGGGAACCTCTAGCTAGCCGACTCACTATAGGGATAATCGCCCTGAGCAAAGACC,0.494 ± 0.158
10,CTCGAGGATATCAAGATCTGGCCTCGGCAGACCACGCGGAACCTCTAGCTAGCCGACTCACTATAGGGATAATCGCCCTGAGCAAAGACC,0.0219 ± 0.102
11,CTCGAGGATATCAAGATCTGGCCTCGGCGCGTGGGCGGGAACCTCTAGCTAGCCGACTCACTATAGGGATAATCGCCCTGAGCAAAGACC,4.32 ± 0.0557
12,CTCGAGGATATCAAGATCTGGCCTCGGCCAGTGGGCGGGAACCTCTAGCTAGCCGACTCACTATAGGGATAATCGCCCTGAGCAAAGACC,1.87 ± 0.0948
13,CTCGAGGATATCAAGATCTGGCCTCGGCGCGTGGAGAGGAACCTCTAGCTAGCCGACTCACTATAGGGATAATCGCCCTGAGCAAAGACC,0.18 ± 0.105
14,CTCGAGGATATCAAGATCTGGCCTCGGCGCGTGGGAGGGAACCTCTAGCTAGCCGACTCACTATAGGGATAATCGCCCTGAGCAAAGACC,3.65 ± 0.0848
15,CTCGAGGATATCAAGATCTGGCCTCGGCGCGTGGCGCGGAACCTCTAGCTAGCCGACTCACTATAGGGATAATCGCCCTGAGCAAAGACC,0.0413 ± 0.108
16,CTCGAGGATATCAAGATCTGGCCTCGGCGCGTGGTAGGGAACCTCTAGCTAGCCGACTCACTATAGGGATAATCGCCCTGAGCAAAGACC,0.402 ± 0.089
17,CTCGAGGATATCAAGATCTGGCCTCGGCGCGTGGTGAGGAACCTCTAGCTAGCCGACTCACTATAGGGATAATCGCCCTGAGCAAAGACC,0.258 ± 0.102
18,CTCGAGGATATCAAGATCTGGCCTCGGCGCGTCAGCGGGAACCTCTAGCTAGCCGACTCACTATAGGGATAATCGCCCTGAGCAAAGACC,0.0878 ± 0.104
19,CTCGAGGATATCAAGATCTGGCCTCGGCGCGTGGTTCGGAACCTCTAGCTAGCCGACTCACTATAGGGATAATCGCCCTGAGCAAAGACC,0.121 ± 0.0856

# From article doi:10.1101/2024.03.05.583629
